Results published in PubChem BioAssay (NCI).
About 79,000 compounds went through this panel and 15% of them were active in at least one assay; those are over-represented in the sample as a whole. The source made the active and inactive calls. Rule as the data show it: active = growth inhibition above about 70%; inactive = the rest.

Assay: NCI Yeast Anticancer Drug Screen. Data for the wt2 strain (AID 169);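 also: 0% = growth of vehicle-treated yeast cultures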
Settings: S. cerevisiae wt2 strain growth inhibition, active compounds read high
Procedure: Growth inhibition of yeast strains with defined genetic alterations is measured as a screen for potential anti-cancer activity. Selected strains with alterations in DNA damage repair or cell cycle control were exposed to compounds and growth inhibition was measured relative to vehicle treated controls. The strain used in this assay is wt2

Measured: growth inhibition

CSC(=S)N/N=C(\C)c1cccc(C)n1
active: at 100.0 µM 99%
inactive: at 1.2 µM -6% | at 3.7 µM -6% | at 11.0 µM -5% | at 33.0 µM 63%

COC(=O)C1=C(C(=O)OC)C2(C)C=CC1O2 (stereo not given)
inactive: at 1.2 µM -4% | at 3.7 µM -3% | at 11.0 µM 52%
active: at 33.0 µM 91% | at 100.0 µM 97%

CN(CCc1ccccn1)c1ccc2c(c1)Cc1ccccc1-2
inactive: at 1.2 µM -1% | at 3.7 µM -2% | at 11.0 µM 5% | at 33.0 µM 4% | at 100.0 µM 26%

CCC(C)COC(=O)c1ccc(N=Cc2ccc(C=Nc3ccc(C(=O)OCC(C)CC)cc3)cc2)cc1 (stereo not given)
inactive: at 1.2 µM 0% | at 3.7 µM -2% | at 11.0 µM 0% | at 33.0 µM 2% | at 100.0 µM 5%

CCCCCCCCC/C=C/C=C/C(=O)NCC(=O)NC1C(O)C(O)C(Nc2ncnc3nc[nH]c23)OC1C(O)CO (stereo not given)
inactive: at 1.2 µM 7% | at 3.7 µM 24% | at 11.0 µM 53% | at 33.0 µM 61% | at 100.0 µM 56%

O=[N+]([O-])c1cccc([N+](=O)[O-])c1S(=O)(=O)c1ccccc1
active: at 33.0 µM 90% | at 100.0 µM 94%
inactive: at 1.2 µM 1% | at 3.7 µM 22% | at 11.0 µM 60%

CC(C)=CC(=O)O[C@@H]1CC(C)(C)CC2C3=CCC4[C@]56CC[C@](O)(OC5)C(C)(C)C6CC[C@@]4(C)C3(C)CC[C@]21C(=O)O (stereo not given in full)
active: at 33.0 µM 91% | at 100.0 µM 94%
inactive: at 1.2 µM -11% | at 3.7 µM 18% | at 11.0 µM 61%

CN(C)CCOc1ccc2c(c1)C/C(=C/c1ncc([N+](=O)[O-])n1C)C2=O
inactive: at 1.2 µM -40% | at 3.7 µM -23% | at 11.0 µM -30% | at 33.0 µM -22% | at 100.0 µM 25%
